Assay [1] is described as follows: BSK_BT_PBMCCytotoxicity: PBMC Cytotoxicity Assessment in the BioMAP Diversity Plus: BT Assay (AID 2284225).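 Note: PBMC viability measured by Alamar Blue dye reduction fluorescence.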 Conditions: primary human B cells with PBMC. Put shortly:
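75,000 cells/well; cpd 1 h → SEB + TSST-1 (20 ng/mL final each) → 90 h → Alamar Blue 6 h → fluor. 546/580 nm. DMSO = neg. control/baseline.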

Read-out in assay [2]: Secreted IgG (sIgG), gene 3500
The experiment in a line: BSK_BT_sIgG: BioMAP Diversity Plus: BT Assay for Secreted IgG (sIgG) Biomarker Activity (AID 2284226). Conditions: primary human B cells with PBMC. Put shortly:
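Secreted IgG from a human primary B cell–PBMC co-culture was measured by ELISA 24 hours after dosing, with DMSO defining baseline activity.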

Assay [3] is described as follows: BSK_BT_Bcell_Proliferation: Viability Assessment in the BioMAP Diversity Plus: BT Assay for B cell Proliferation (AID 2284227). Conditions: primary human B cells with PBMC. Put shortly:
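Human B cell/PBMC co-culture; test chemical added; 72 h; TCA fix (10%), 0.1% SRB stain, A560 for total protein as a proliferation read-out; positive-direction fit vs DMSO baseline.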

Read-out in assay [4]: Interleukin 6 (IL6), IL6 (gene 3569)
The experiment in a line: BSK_BT_xIL6: BioMAP Diversity Plus: BT Assay for Interleukin 6 (IL6) Biomarker Activity (AID 2284228). Particulars: primary human B cells with PBMC. Put shortly: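 IL-6 secretion measured (Luminex xMAP) in human primary B cell + PBMC co-culture at 24 h of chemical exposure; DMSO served as negative control and activity baseline, with curves fitted for increase.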

Read-out in assay [5]: Interleukin 17A (IL17A), IL17A (gene 3605)
The experiment in a line: BSK_BT_xIL17A: BioMAP Diversity Plus: BT Assay for Interleukin 17A (IL17A) Biomarker Activity (AID 2284229). Particulars: primary human B cells with PBMC. The essentials:
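Human primary B cells plus PBMC, treated 24 h with chemicals; supernatant IL-17A quantified on Luminex xMAP beads. Gain of signal over DMSO control scored as activity.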

Read-out in assay [6]: Tumor necrosis factor (Homo sapiens) (UniProt P01375)
The experiment in a line: BSK_BT_xTNFa: BioMAP Diversity Plus: BT Assay for Tumor necrosis factor alpha (TNF-alpha) Biomarker Activity (AID 2284230). Particulars: primary human B cells with PBMC. Put shortly:
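Read-out: Luminex xMAP quantitation of secreted TNF-alpha from a B cell/PBMC co-culture 24 h after compound addition. Signal analysed relative to DMSO vehicle, positive fitting direction.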

Read-out in assay [7]: Vascular cell adhesion molecule 1 (VCAM1), VCAM1 (gene 7412)
The experiment in a line: BSK_MyoF_VCAM1: BioMAP Diversity Plus: MyoF Assay for Vascular cell adhesion molecule 1 (VCAM1) Biomarker Activity (AID 2284231). Conditions: primary human lung fibroblasts. Put shortly:
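VCAM-1 levels, lung fibroblasts, ELISA, 24 h exposure, increase scored relative to DMSO.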

Read-out in assay [8]: Collagen I, COL1A1 (gene 1277)
The experiment in a line: BSK_MyoF_CollagenI: BioMAP Diversity Plus: MyoF Assay for Collagen I Biomarker Activity (AID 2284238). Particulars: primary human lung fibroblasts. The essentials: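 Measured by ELISA: Collagen I from human lung fibroblasts 24 h after compound addition, analysed for signal gain with DMSO as baseline; overt toxicity read from SRB staining of parallel cultures at the same time.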

Read-out in assay [9]: Collagen III, COL3A1 (gene 1281)
The experiment in a line: BSK_MyoF_CollagenIII: BioMAP Diversity Plus: MyoF Assay for Collagen III Biomarker Activity (AID 2284239). Particulars: primary human lung fibroblasts. Put shortly: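 Multiplexed cell assay in lung fibroblasts, harvested at 24 h post-dose. Collagen III detected by ELISA, with positive-direction fitting relative to DMSO vehicle.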

Assay [10] can be described thus: CCTE_Mundy_HCI_hNP1_Casp3_7: CCTE's Caspase-Glo 3/7 Assay in human neuroprogenitor cells for Apoptosis, Mundy Lab (AID 2284240). The essentials:
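Neuroepithelial-lineage stem cells from WA09 embryonic cells were treated with chemicals after 40–44 h of culture. Twenty-four hours later, caspase-3/7 activation was detected luminescently after a 30 min room-temperature reagent step, with DMSO as baseline.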

Molecules are shown by their SMILES. “And” between values parts separate entries of the source, which are not always exact repeats. Equal entries are not always repeated. The source made the active and inactive calls. Rule for the calls: active = hit-call score of the fitted dose curve at least 0.9, where 1 is the maximum; inactive = score below 0.9.

As usually defined, the AC50 is the concentration at which the activity in the assay is half-maximal.

Sequence of Tumor necrosis factor (Homo sapiens) (P01375 whole entry, looked up): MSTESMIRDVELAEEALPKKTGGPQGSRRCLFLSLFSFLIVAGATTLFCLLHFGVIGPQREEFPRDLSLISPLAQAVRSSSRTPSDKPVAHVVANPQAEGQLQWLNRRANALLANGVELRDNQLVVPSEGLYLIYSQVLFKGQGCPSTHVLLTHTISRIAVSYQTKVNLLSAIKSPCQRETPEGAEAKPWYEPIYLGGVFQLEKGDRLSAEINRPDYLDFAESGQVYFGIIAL

Turning to `OCC(F)(F)C(F)(F)C(F)(F)C(F)(F)C(F)(F)C(F)(F)CO`, the result in assay [1], in assay [2], in assay [3], in [4], in assay [5] and in [6] was inactive. Besides, the outcome in assay [7], in assay [8] and in [9] was inactive.
As for `OC(O)C(F)(F)C(F)(F)F`, the result in assay [1], in [2], in assay [3], in assay [4], in assay [5] and in [6] was inactive. In addition, the outcome in assay [7], in assay [8] and in assay [9] was inactive.
Regarding `CCN(CC)c1ccc(C=O)cc1`, the result in assay [1], in [2], in [3], in assay [4], in [5] and in assay [6] was inactive. In addition, the result in [7], in assay [8] and in [9] was inactive.
Regarding `C=CC(=O)OCC(F)(F)C(F)(F)C(F)(F)COC(=O)C=C`, the AC50 in assay [1] is 9.5 µM (active) and 8.85 µM (active); in assay [2], 6.41 µM (active) and 7.8 µM (active); in [3], 9.4 µM (active) and 9.64 µM (active); in assay [4], 10.4 µM (active) and 8.91 µM (active); in assay [5], 8.47 µM (active) and 6.45 µM (active); in assay [6], 8.9 µM (active) and 9.3 µM (active). Also, the AC50 in [7] is 9.52 µM (active) and 9.72 µM (active); in [8], 9.95 µM (active) and 11.1 µM (active); in assay [9], 13.9 µM (active) and 14.7 µM (active). In addition, the result in assay [10] was inactive.
On to `Cc1cnccn1`, for which the result in [1], in assay [3], in [4], in [5], in assay [6] and in assay [7] was inactive. For the same molecule, the result in [8] and in [9] was inactive. Besides, in assay [2], the AC50 is 5.22 µM (active).
On to `OCCCCC(F)(F)C(F)(F)C(F)(F)C(F)(F)F`, for which the result in assay [1], in [2], in [3], in [4], in assay [5] and in assay [6] was inactive. The result in [7], in [8], in assay [9] and in [10] was inactive.
As to `CC(C)CCCC(C)CCO` (centres undefined), the outcome in assay [1], in [2], in assay [3], in assay [4], in assay [5] and in assay [6] was inactive. For the same molecule, the half-maximal activity concentration (AC50) in assay [7] was 29.9 µM (active); in [8], 31.6 µM (active); in assay [9], 35.3 µM (active).
Regarding `NC(O)(C(F)(F)F)C(F)(F)F`, the result in assay [1], in assay [2], in assay [3], in assay [4], in [5] and in assay [6] was inactive. Besides, the outcome in assay [7], in assay [8], in assay [9] and in assay [10] was inactive.
Turning to `C[C@]12CC[C@H]3C(=CCc4cc(O)ccc43)[C@@H]1CCC2=O`, the result in assay [1], in assay [4], in assay [5], in assay [6], in [7] and in assay [8] was inactive. Besides, in [9], the outcome was inactive. Also, the AC50 in assay [2] was 29.1 µM (active); in [3] it was 26.1 µM (active).
Take `O=C(O)CCC(F)(F)C(F)(F)C(F)(F)F`: the result in assay [1], in assay [2], in assay [3], in assay [4], in [5] and in assay [6] was inactive. The result in assay [7], in assay [8], in assay [9] and in assay [10] was inactive.
`NS(=O)(=O)C(F)(F)C(F)(F)C(F)(F)C(F)(F)C(F)(F)C(F)(F)F`: the result in assay [1], in assay [2], in assay [3], in [4], in assay [5] and in assay [6] was inactive. The outcome in assay [7], in [8] and in assay [9] was inactive.
Turning to `NC(=O)C(F)(F)C(F)(F)C(F)(F)C(F)(F)C(F)(F)C(F)(F)C(F)(F)F`, the outcome in [1], in [2], in [3], in [4], in [5] and in [6] was inactive. Besides, the result in assay [7], in assay [8], in assay [9] and in [10] was inactive.
For the molecule `CCOC(C=C(C)CCC=C(C)C)OCC`, the result in [1], in assay [2], in assay [3], in assay [4], in assay [5] and in assay [6] was inactive. For the same molecule, the results for the half-maximal activity concentration (AC50) in assay [7], in assay [8] and in assay [9] were 27 µM (active), 30 µM (active) and 20 µM (active), respectively.
Consider `FC(F)(F)C(F)(F)C(F)(F)C(F)(F)C(F)(F)C(F)(F)CC[Si](Cl)(Cl)Cl`, for which the outcome in assay [1], in [2], in assay [3], in assay [4], in assay [5] and in [6] was inactive. The outcome in assay [7], in [8] and in assay [9] was inactive.
In the case of `O=C=Nc1cccc2c(N=C=O)cccc12`, the result in assay [1], in assay [3], in [4], in assay [5], in [6] and in [7] was inactive. In addition, the result in assay [8] and in assay [9] was inactive. In addition, the half-maximal activity concentration (AC50) in assay [2] is 12 µM (active).
`COC(F)(C(F)F)C(F)(F)F` (centres undefined): the result in assay [1], in assay [2], in [3], in assay [4], in [5] and in assay [6] was inactive. The outcome in [7], in [8] and in assay [9] was inactive.

The values above are taken from PubChem BioAssay (EPA / NIEHS).
